Measurements as given in PubChem BioAssay (NCI).
Compounds without any hit were thinned out: in the full panel of roughly 79,000, 15% have a hit. The source made the active and inactive calls. Rule as the data show it: active = growth inhibition above about 70%; inactive = the rest.

assay: NCI Yeast Anticancer Drug Screen. Data for the mlh1 rad18 strain (AID 175); conditions: S. cerevisiae mlh1 rad18 strain growth inhibition; at 50.0 µM; stronger effect = higher value
Outline: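 Yeast w/ defined DNA-repair lesions; compound exposure; growth vs vehicle controls → % inhibition.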

SMILES | growth inhibition
COc1cc(C(=O)N/N=C/c2cccc([N+](=O)[O-])c2)cc(OC)c1OC | -64.5% (inactive)
COC(=O)c1ccccc1Br | 6.45% (inactive)
c1ccc(/C(=N\N=C(/c2ccccc2)c2cccs2)c2cccs2)cc1 | 10.6% (inactive)
Cc1cc(NC(=O)CSCC(=O)O)no1 | -2.75% (inactive)
CC(=O)c1ccc(C)c(N)c1 | 27.4% (inactive)
O=C(O)c1cccc([N+](=O)[O-])c1O | 14.4% (inactive)
CC1OC(Oc2c(-c3ccc(O)c(O)c3)oc3cc(O)cc(O)c3c2=O)C(O)C(O)C1O (centres undefined) | 38.4% (inactive)
N#CC1(Nc2ccc3c4c(cccc24)CC3)CCCCC1 | 12.5% (inactive)
Nc1ccc(C(=O)c2ccc(N)c(Br)c2)cc1Br | 4.05% (inactive)
CC(=O)Oc1ccc(Br)cc1C(=O)O | 4.15% (inactive)
O=C(NN=C1CCCCC1)C(=O)NN=C1CCCCC1 | 28.6% (inactive)
Nc1ncnc2c1nc(N)n2C1OC(CO)C(O)C1O (centres undefined) | 0% (inactive)
N#CCCc1ccc(O)cc1 | -19.1% (inactive)
CCCCOC(OCCCC)c1ccccc1 | 12.2% (inactive)
CCCNC(=O)c1ccc(S(N)(=O)=O)cc1 | -0.25% (inactive)
CCCCCCCO | -11.9% (inactive)
COc1ccccc1NC(=O)c1cc2cc(Br)ccc2cc1O | 34.2% (inactive)
COc1cc(C(=O)NC(=S)Nc2ccc3ccccc3c2)cc(OC)c1OC | 13.1% (inactive)
OCC(O)C(O)C(O)C(O)/C=N/O (centres undefined) | 3.65% (inactive)
O=[N+]([O-])c1ccc(-c2noc(-c3cccs3)n2)cc1 | -11.8% (inactive)

SMILES | growth inhibition
CC1CCCC(CC(N)=O)CC1 (centres undefined) | 4.2% (inactive)
COc1cc(OC)c2ccc(=O)oc2c1 | 24.1% (inactive)
N=c1c(C(=O)OCc2ccccc2)ncc(CCl)n1O | 77.8% (active)
Cc1cc2nc(CO)[nH]c2cc1C | 1.8% (inactive)
CC(CN1CCCCC1)NC(=O)c1scnc1-c1ccccc1 (centres undefined) | -4.55% (inactive)
COc1ncnc2c1cnn2C | 2.9% (inactive)
O/N=C/c1ccc(O)cc1O | -33.4% (inactive)
O=c1[nH]nc(SC2CCCCC2)c(=O)[nH]1 | -11.1% (inactive)
CCCCCCCCOC(=O)c1ccccn1 | -3.2% (inactive)
CN(C)c1nc2c([nH]1)c(=O)n(C)c(=O)n2C | 5.45% (inactive)
COC(=O)c1ccc(NC(=O)CCl)cc1 | 45.5% (inactive)
OCCN(CCO)C(=S)S | -0.85% (inactive)
CC(=O)Nc1cccc(NC(C)=O)n1 | 6.1% (inactive)
COc1cc(C2c3cc4c(cc3C3OC(=O)C2C3CO)OCO4)cc(OC)c1OC (centres undefined) | -3.85% (inactive)
COc1cc(/C=C(\C#N)C(=O)c2ccccc2)ccc1OCc1ccccc1 | -18% (inactive)
COCCOC(=O)c1ccc(C(C)C)cc1 | -0.45% (inactive)
Cc1cc(O)ccc1O | 42.3% (inactive)
NC(N)=Nc1cc2ccccc2c2ccccc12 | -4.95% (inactive)
O=C(/C=C\c1ccc(O)cc1)c1ccccc1 | 14.1% (inactive)
